# High-throughput results from PubChem BioAssay.
# PfHsp90 set2: growth inhibition of PfHsp90-expressing yeast, primary screen, antimalarial PfHsp90 inhibitor project, S. cerevisiae, BacTiter-Glo luminescence, single point, set 2 | AID 504621, 2011 | BacTiter-Glo ATP, 48 h; yeast lacking PDR1 and PDR3 efflux regulators | hit rate 0.32% among 310,000 | inhibition, % at 9.4 µM;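 active = every replicate shows inhibition above about 80%, whatever the replicate mean, limit read from the data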
# TIM10 inh: growth inhibitors of isogenic TIM10 control yeast, primary screen, counter-screen for tim10-1 yeast inhibitor project, luminescence, uHTS. S. cerevisiae TIM10 strain growth, BacTiter-Glo luminescence, 24 h. inhibition, % at 10 µM. hit rate 1.4% among 330,000;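 active = inhibition of 40% or more at the single tested concentration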;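 note: wild-type TIM10 isogenic control strain grown at permissive 25 °C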
# tim23-1 inh: growth inhibitors of tim23-1 mutant yeast, primary screen, luminescence, uHTS; S. cerevisiae tim23-1 growth, BacTiter-Glo luminescence, 24 h; inhibition, % at 20 µM; hit rate 1.3% among 330,000; AID 463212, 2010;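 active = growth inhibition of the mutant yeast at or above 50%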;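 note: temperature-sensitive mutant grown at 25 °C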
# V-ATPase pHluor: regulators of yeast V-ATPase proton pumping, primary screen, pHLuorin cytosolic pH fluorescence. response, % at 10 µM. S. cerevisiae. AID 504577, 2011. hit rate 0.37% among 350,000; in the data active = response mostly above about 7.3%, no sharp cut-off; inactive = mostly below about 5.4%; note: actives read high
# tim10-1 inh: growth inhibitors of tim10-1 mutant yeast, primary screen, luminescence, uHTS; hit rate 2.2% among 330,000; AID 463190, 2010; S. cerevisiae tim10-1 ts strain growth, BacTiter-Glo, 24 h; inhibition, % at 20 µM;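 active = inhibition of at least 40%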;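 note: mutant grown at 25 °C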
# tim10-1 conf: growth inhibitors of tim10-1 mutant yeast, confirmation, single concentration, luminescence, S. cerevisiae; shares compounds with tim10-1 inh; S. cerevisiae tim10-1 ts strain growth, BacTiter-Glo, 24 h; inhibition, % at 20 µM; hit rate 56% among 7,400; AID 463213, 2010;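 active = inhibition of yeast growth at or above a set limit in either of two repeat tests at 20 µM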;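 note: tim10-1 mutant grown at permissive 25 °C to find synthetic lethal compounds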
# TIM10 conf: growth inhibitors of wild-type TIM10 yeast, confirmation, counter-screen for tim10-1 synthetic lethality project, single concentration, luminescence, S. cerevisiae; inhibition, % at 10 µM; hit rate 63% among 4,600; shares compounds with TIM10 inh; S. cerevisiae tim10 strain growth, BacTiter-Glo luminescence, 24 h;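 active = inhibition of yeast growth at or above a set limit in either of two replicates at 10 µM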; note: this counterscreen used the strain with wild-type TIM10
# tim23-1 confirm: tim23-1 mutant yeast growth inhibitors, confirmation, luminescence, single concentration. shares compounds with tim23-1 inh. S. cerevisiae tim23-1 growth, BacTiter-Glo luminescence, 24 h. inhibition, % at 20 µM. hit rate 83% among 4,400;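 active = inhibition above about 39% in either of two replicate wells at 20 µM, limit read from the data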;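 note: temperature-sensitive tim23-1 mutant grown at 25 °C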
# A number is an active result; – = inactive; · = no result shown. A selection: hits, their analogues and other compounds. The true share with any hit is near 3.7%.
SMILES,PfHsp90 set2,TIM10 inh,tim23-1 inh,V-ATPase pHluor,tim10-1 inh,tim10-1 conf,TIM10 conf,tim23-1 confirm
CCOC(=O)c1nn(-c2ccccc2C)c(=O)cc1OCC(=O)Nc1cccc(OC)c1,–,–,–,–,–,·,·,·
CC(C)c1ccc(O)c(NC(=O)c2ncn[nH]2)c1,–,–,–,–,–,·,·,·
O=C(Nc1cccc2ccccc12)c1nn(C23CC4CC(CC(C4)C2)C3)cc1[N+](=O)[O-],–,41,–,–,40,32,–,·
O=C(CN1C(=O)NC2(CCCCCC2)C1=O)Nc1ccccc1[N+](=O)[O-],–,–,–,–,–,·,·,·
CN(C)S(=O)(=O)c1cccc(NC(=S)N/N=C/c2cccc(O)c2)c1,–,–,–,–,–,·,·,·
COc1cc2c(cc1NS(=O)(=O)N1CCCC1)oc1ccccc12,–,47,–,–,43,–,43,·
N/C(Cc1ccc([N+](=O)[O-])cc1)=N\OC(=O)c1ccccc1Br,–,87.8,61.9,–,52.0,55.8,–,88.1
CN(C)c1ccc(/C=N\NC(=S)SCN2C(=O)C3CCC(C)(C2=O)C3(C)C)cc1 (configuration not stated),–,53,53,–,61,52,–,47
CCOc1nc(-c2ccncc2)nc2ccccc12,–,58,57,–,–,·,44,54
O=C(c1ccccc1[N+](=O)[O-])N1CCN(c2ccc(N3CCOCC3)nn2)CC1,–,–,–,–,–,·,·,·
COc1ccc2[nH]c(=O)c(CN(Cc3nnnn3Cc3ccco3)C3CCCCC3)cc2c1,–,–,–,–,–,·,·,·
COc1ccc(OC)c(/C=N/N(C)c2ccccc2)c1,–,–,–,–,–,·,·,·
O=C(CNc1cccc(F)c1)N1CCc2ccccc2C1,–,–,–,–,–,·,·,·
COc1ccc(S(=O)(=O)Nc2cc(SCC(=O)O)c(O)c3ccccc23)cc1,–,–,58.4,–,44.1,–,·,–
CC(=O)N1N=C(c2ccccc2)OC1c1ccc([N+](=O)[O-])s1 (configuration not stated),127,51,–,–,47,69,32,·
Cc1oc2c(c1C(=O)c1ccccc1)C(=O)C(=O)c1ccccc1-2,·,51,68,–,56,50,53,67
O=C(O)CC(Cc1ccc(Br)cc1)C(=O)Nc1ccccc1 (configuration not stated),–,–,–,–,–,·,·,·
Cc1ccc(CNc2oc(-c3cccs3)nc2C#N)cc1,–,–,52,–,44,–,·,46
O=C(c1ccccc1Nc1ccc(SC(F)F)cc1)N1CCCCCC1,–,51,–,–,44,34,33,·
O=C(NNc1nc2ccc(Cl)cc2s1)c1cc(-c2cccs2)nc2ccccc12,103,–,52,–,50,35,·,54
CC(=O)c1c(O)c2cccc3c2n(c1=O)CCC3,–,–,54,–,41,30,·,52
CC(=O)Nc1ccc(S(=O)(=O)N(C)CC(=O)NNc2c(F)c(F)cc(F)c2F)cc1,–,–,–,–,–,·,·,·
CC(OC(=O)CNC(=O)c1ccc(F)cc1)C(=O)Nc1ccc(S(=O)(=O)N2CCOCC2)cc1 (configuration not stated),–,–,–,–,–,·,·,·
O=S1(=O)N=C(N2CCCC2)c2ccccc21,–,–,–,–,–,·,·,·
O=C(C=Cc1ccc(Cl)s1)c1ccc(Cl)s1,–,·,·,–,·,·,·,·
Oc1ccc(/C=C/c2ccc3ccccc3n2)cc1,–,44,75,–,–,·,47,55
Cc1ccc(C(=O)NC(C#N)=C(Cl)Cl)cc1,·,45,69,·,51,41,–,62
